Screen size: about 69,000 compounds; about 8,600 (12%) showed an effect of 50% or more. For the sample, strong results were picked, then their nearest neighbours and some compounds at random.
system: Plasmodium berghei; assay: Screen against P. berghei liver stage (PbLuc), transformed with Luciferase, at 10uM; assay type: functional, HepG2; conditions: tested at 10 uM

SMILES | INHIBITION [%]
CSCc1cc(F)ccc1CNC(=O)N1CCOCC1 | 13.1
Cc1occc1C(=O)N1CCC2(CC1)NC(=O)CC2c1cnn(C)c1 (stereo not drawn) | 42.1
CC1CCc2nn(CCNC(=O)c3ccco3)c(=O)cc2C1 (stereo not drawn) | -16.9
Cc1nn(-c2ccccc2Cl)c(C)c1CCC(=O)O | 15.4
Cc1cccc(N2CCc3ncc(CNS(C)(=O)=O)n3CC2)n1 | 22.4
CCN1CC2(CCC1=O)CCN(Cc1cccc(OC(F)F)c1)CC2 | -9.39
COCCN(C)C[C@@H]1CCC[C@@H]2CN(c3cc(OC)ncn3)C[C@@H]21 | 41.5
CN(C)C1CCN(c2cc(-c3ccccc3)nc3ccnn23)C1 (stereo not drawn) | 74.9
COc1ccccc1N1CCN(C(=O)c2ccoc2)CC1 | -17.4
O=C(CCc1cc2n(n1)CCCN(C(=O)c1ccncc1)C2)NC1CC1 | 43.2
Cc1nc(CNCC2CN(C)CCO2)cs1 (stereo not drawn) | 51.6
CC(SCC(=O)N(C)CC(=O)NC1CC1)c1ccccc1F (stereo not drawn) | 85.7
COc1ccccc1OC1CCN(C(=O)C2CCCN(C)C2)CC1 (stereo not drawn) | 62.8
Cc1cc(C(=O)N2CCCN(Cc3cnn(C(C)C)c3)CC2)no1 | 39.3
COc1ccc(C(=O)N2CCCC(CNS(C)(=O)=O)C2)cc1F (stereo not drawn) | 11.6
CC(C)CN1CC[C@@H]2[C@H](CC1)N(C(=O)c1ccccc1)CCS2(=O)=O | 36.9
Cc1[nH]c2nc(CNc3ccccc3Cl)nn2c(=O)c1C | -7.83
O=C(NCc1ccnc(OCC(F)(F)F)c1)NCC1COCCO1 (stereo not drawn) | 4.12
Cc1ccoc1C(=O)N1C[C@@H]2[C@@H](C1)OCC(=O)N2Cc1cccnc1 | 0
COc1ncnc2c1CCN(Cc1nccs1)CC2 | -20.1
CC(C)(C)c1ncc(C(=O)NCc2cccc(C(=O)N3CCCC3)c2)s1 | -12.9
CCN(CCNC(=O)Nc1nnc(C)s1)C(=O)OC(C)(C)C | -19.3

SMILES | INHIBITION [%]
COCCN(C)C[C@@H]1CN(C(=O)c2ccc(=O)n(C)c2)C[C@@H]1CO | 57.2
COc1ccc(CNC(=O)Nc2cccnc2N2CCCC2)cc1 | 19.2
CC(C)(N)c1cn(C2CCN(c3ncccc3Cl)CC2)nn1 | 30.4
CCN(CC1CCOC1)C(=O)c1ccc(-c2ccsc2)nc1C (stereo not drawn) | 19.7
CC(=O)N1CCCC1c1nnn2cc(NCc3cccnc3)ccc12 (stereo not drawn) | -15.3
Cc1cnn(CC2CCCCN2C(=O)Cc2cccc(F)c2)c1 (stereo not drawn) | 35.9
CCn1cc(NC(=O)NCc2ccc(CO)c(F)c2)cn1 | -59.4
CSC(C)C(=O)Nc1ccnn1-c1ccccc1C (stereo not drawn) | -2.61
Cc1ccc(O)c(CNc2cccc(CN3CCN(C)CC3)c2)n1 | 13.9
CNC(=O)c1cc(NC(=O)NC2CC2)ccc1F | -0.514
CC1=C(C(=O)N2CCCC(Cn3cc(CO)nn3)C2)OCCO1 (stereo not drawn) | 13
O=C(C1CCC1)N1C[C@@H](c2ccsc2)[C@@H]2CN(C3CCCC3)CC[C@@H]21 | 5.34
Clc1ccc2nc(N3CCC(NCCCC4CCOC4)CC3)sc2c1 (stereo not drawn) | 88.1
Cc1noc(C)c1CN(C)c1ncnc2onc(C)c12 | 74.7
O=C(C[C@@H]1COC[C@H]2CN(Cc3ccc(F)cc3)C[C@@H]12)N1CCCC1 | -21.1
Cc1ccc(C)c(-n2ncc(NC(=O)NC3(C)CCOC3)c2C)c1 (stereo not drawn) | 33.2
CCOc1ccc(C(=O)N2CCCS2(=O)=O)cc1OC | 11.2
c1cncc(OCC2CN(Cc3nccs3)Cc3nccn3C2)c1 (stereo not drawn) | 8.52
CS(=O)(=O)CCN1CCc2c(ncn2C2CC2)C1 | -2.43
Cc1ccc(NC(=O)c2nc3c(s2)CCCN3C(=O)C2CC2)cn1 | -0.804
NC(=O)COc1cccc(CN2CCc3cncnc3C2)c1 | 11.2
NC(=O)C1CCN(Cc2csc(-c3ncccn3)n2)CC1 | 55.05

SMILES | INHIBITION [%]
CCCNC(=O)C1CCCN(Cc2csc(C(C)(C)C)n2)C1 (stereo not drawn) | -62.8
COc1ccc(C(CNC(=O)NCc2csc(C)n2)N(C)C)cc1 (stereo not drawn) | 23.5
CC(C)CCNC(=O)c1sccc1N(C)S(=O)(=O)c1ccccc1 | 0
CN(C)c1cncc(C2CCN(CC3(O)CCCCC3)CC2)n1 | 37.6
CC(=O)Nn1ccc2c(nnc3c(-c4ccccc4)cnn32)c1=O | 58.5
COCCC(=O)N1C[C@@H](c2ccc(F)c(F)c2)[C@@]2(CCCC(=O)N2)C1 | 17.4
COCCN1C[C@@H]2COC[C@@H](CC(=O)NCc3cccnc3)[C@@H]2C1 | 47.4
CC(=O)N1CCN(c2cc(CCNC(=O)C(C)C)nc(C3CC3)n2)CC1 | 18.3
CSc1nccc(N2C[C@@H](CN3CCCCC3)[C@@H](CO)C2)n1 | 55.7
COc1ccc(-c2cc3nc(CCNC(=O)C4CC4)nn3cn2)cc1 | 8.915
CC(C)=CCN1C[C@@H]2CC[C@H]1CN(Cc1coc(C)n1)C2 | 55
CCCNC(=O)c1cc2c(s1)CCN2C(=O)CN(C)C | -25.2
Cc1cnn(CCC(=O)N2CCN(c3nccs3)CC2)c1 | 23.5
CCN(Cc1ccco1)C(C)c1nc(C(C)C)no1 (stereo not drawn) | -165
COc1ncccc1C(=O)N1CCC2(CC1)CC(OC)CO2 (stereo not drawn) | 25.8
Cc1cc(Cl)ccc1C(=O)C1CCCN(Cc2cnc(N(C)C)s2)C1 (stereo not drawn) | 83
Cn1cc(-c2nc(CN3CCOC(Cn4cncn4)C3)cs2)cn1 (stereo not drawn) | 26.5
c1ccc(CO[C@H]2CC[C@H]3[C@H]2OCCN3CCN2CCCCC2)nc1 | 40.3
Cn1cnc2cc(CCC(=O)Nc3nc[nH]n3)ccc21 | 39.2
Fc1cccc(N2CCCC3(CN(Cc4ccccn4)CCO3)C2)c1 (stereo not drawn) | -9.42
Cc1cccc(OCCNC(=O)CN2CCN(C)CC2C)c1 (stereo not drawn) | -43.415
N#Cc1ccccc1N1CCCN(C(=O)NCc2cc[nH]n2)CC1 | 10

SMILES | INHIBITION [%]
O=C(Nc1ccccc1)c1ccc2c(c1)C1(CCCCC1)CN2 | 90.1
Cc1cc(CN(C)C(=O)c2cccc(N3CCCS3(=O)=O)c2)no1 | 42
Cc1cc(=O)c2ccccc2n1CC1CCNC1 (stereo not drawn) | 12.8
Cc1c(C)n(Cc2ccccn2)c2nc3c(c(N)c12)CCCCC3 | 55.3
Cn1cccc1C1CCCN1Cc1noc(C(C)(C)C)n1 (stereo not drawn) | -40.5
CCC(CC(=O)Nc1ccc2c(c1)CC(=O)N2)c1ccccc1 (stereo not drawn) | 49.1
Cc1ccc(-c2nc(CN3CCCCC3Cn3cncn3)no2)cc1 (stereo not drawn) | 21.5
CCc1ncc2c(n1)CN(C(=O)CNC(=O)c1ccccc1)C2 | 30.3
CCO[C@H]1CN(C(=O)c2ccnnc2)[C@@H]2COC[C@H]12 | 13.6
CC1CCc2nn(CCNC(=O)Cc3cccs3)c(=O)cc2C1 (stereo not drawn) | -45.7
O=C(NC1CCC1)c1c2c(N3CCCC3)ncnc2n2ccccc12 | 46.2
O=C(NCc1ccccc1)N1CCn2c(Cn3cccn3)cnc2C1 | 39.2
Cc1ccc(C(=O)NCC(O)c2cnn(C)c2)c(Br)c1 (stereo not drawn) | 29.7
CC(C)=CCN1CCN(C(=O)C2CC2)CC1 | 21.5
COc1ccc(C(=O)Nc2c(C)nn(C(C)C)c2C)cc1 | 10
O=C(COCCOc1ccccc1)NC1CCN(c2ccccn2)CC1 | -10.7
COc1ccc(F)c(CNC2CCCc3nc(N(C)C)ncc32)c1 (stereo not drawn) | 37.6
CCC(CO)N(Cc1cccs1)C(=O)Cc1ccc(O)cc1 (stereo not drawn) | 71.1
CCCn1nnc(NCc2cc(Br)cc(Br)c2OC)n1 | -24
O=C(Nc1ccccc1F)C1=NOC2(CCNCC2)C1 | -18.5
CN(Cc1ccccc1)C(=O)CN1CCCC(Cn2cncn2)C1 (stereo not drawn) | -25.9
CC(C)c1nc(C2CCCN2CCOCC2CC2)no1 (stereo not drawn) | 12.3

SMILES | INHIBITION [%]
CC(C)NC(=O)CN1CCN(CC2CCOc3ccccc3C2)CC1 (stereo not drawn) | -19.8
CC(=O)NCC(=O)N1CCn2cc(CN(C)Cc3ccco3)nc2C1 | 42.5
CN1CC[C@]2(CN(CC3CC3)C[C@H]2c2ccccc2)C1=O | 52.4
CN(C)C(=O)c1cc2c(nc1NCC1CC1)CCN(CC1CC1)CC2 | 38.2
Cc1nc(CN(CCS(C)(=O)=O)C(C)C)cs1 | 53.6
O=C1COC2(CCN(C(=O)C3CC=CC3)CC2)CN1Cc1cccnc1 | -3.24
COCc1nc(C(=O)N2CCCC2c2cccc(C)c2)cs1 (stereo not drawn) | -23.8
CCCn1nc2c(cc1=O)CN(Cc1nc(-c3ccoc3)no1)CC2 | 61.1
Cc1ccc(-c2cn(C3CCN(C(=O)[C@H]4CCCO4)CC3)nn2)cc1 | 23.3
Cc1ccc(-c2ccnc(N3CCC4(CC3)CNC(=O)C4)n2)c(C)n1 | 68.9
O=C(NC1CCN(c2cccc(OC(F)(F)F)c2)C1=O)C1CC1 (stereo not drawn) | 61.1
CC1(C(=O)N2CCOCC2)CNCCO1 (stereo not drawn) | 6.9
COc1ccc(CN(C)C2CSCCSC2)c2cccnc12 | 57.4
Cc1cc(N2CCCC(c3nncn3C3CC3)C2)ncn1 (stereo not drawn) | 53.5
CC(=O)N1CCCC2(CCN(c3nncs3)C2)C1 (stereo not drawn) | 7.7
Cc1nc(C)n(CC2CN(CCOc3ccc(C#N)cc3)CCO2)n1 (stereo not drawn) | 42
Cc1ccc(NC2CCN(C(=O)CCCn3ccnc3C)CC2)nn1 | 8.64
CC(NC(=O)N(C)Cc1ccncc1)c1nncn1C (stereo not drawn) | 13.7
FC(F)(F)CCc1ccnc(N2CCN(CCc3ccncc3)CC2)n1 | 66.1
Cn1cc(S(=O)(=O)N(Cc2ccc(F)cc2F)C2CC2)cc1C(N)=O | 40.9

From ChEMBL document CHEMBL4513216, “Probing the Open Global Health Chemical Diversity Library for Multistage-Active Starting Points for Next-Generation Antimalarials” (ACS Infect Dis, 2020)
